Out of some 330,000 compounds screened, about 4,600 (1.4%) were called active.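 Rule for the calls: active = inhibition of 40% or more at the single tested concentration; inactive = the rest.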 What follows is part of a selection rich in actives, with near analogues and random picks from the rest.
Test: growth inhibitors of isogenic TIM10 control yeast, primary screen, counter-screen for tim10-1 yeast inhibitor project, luminescence, uHTS (AID 463195);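 note: wild-type TIM10 isogenic control strain grown at permissive 25 °C; 0% = DMSO yeast wells and 100% = minimal medium wells without yeast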
Settings: S. cerevisiae TIM10 strain growth, BacTiter-Glo luminescence, 24 h; at 10 µM; active compounds read high
With `CCn1c(CNS(=O)(=O)c2ccc(Cl)cc2)n[nH]c1=S` the inhibition was -9.99% (inactive).
For `Cc1cc(C)n(CC(O)CN(c2ccccc2)S(=O)(=O)c2ccc3ccccc3c2)n1` (stereo not drawn), the inhibition was 48% (active).
In the case of `O=C(NCc1ccc(Cl)cc1)NCc1ccc(Cl)cc1`, the inhibition was -12.6% (inactive).
With `COCCNC(=O)COc1ccc(N(C)S(=O)(=O)c2ccc3ccccc3c2)cc1` the inhibition was 20.2% (inactive).
With `c1ccc(-c2nccc(-c3ccc(-n4cnc5ccccc54)cc3)n2)nc1` the inhibition was 46% (active).
In the case of `N#CC1(C#N)C(C(=O)C23CC4CC(CC(C4)C2)C3)C12CCOCC2` (stereo not drawn), the inhibition was 44.3% (active).
For `Cn1c(Cc2csc(N)n2)nnc1SC/C=C/c1ccccc1`, the inhibition was 7.09% (inactive).
In the case of `Cc1ccc(SCC(=O)NNC(=O)c2ccc(S(C)(=O)=O)cc2)cc1`, the inhibition was 2.08% (inactive).
In the case of `C=CCSC(CC)(CC)C(N)=O`, the inhibition was 2.57% (inactive).
In the case of `CC(C)(C)c1ccc(CN2C(=O)c3ccccc3S2(=O)=O)cc1`, the inhibition was 11% (inactive).
With `O=C(CN1CCCCC1)NC(=O)Nc1ccccc1F` the inhibition was -12.6% (inactive).
For `CC(C)[C@@H](C(=O)O)N(Cc1cccc(CN([C@H](C(=O)O)C(C)C)S(C)(=O)=O)c1)S(C)(=O)=O`, the inhibition was 10.1% (inactive).
For `CC[C@]12c3[nH]c4cc(CCC(=O)N(C)C)ccc4c3CCN1C(=O)[C@@H](CC(=O)NCc1ccco1)C[C@@H]2C(=O)N1CCN(C(=O)c2ccco2)CC1`, the inhibition was 12.2% (inactive).
With `Cc1ccc(-c2noc(CCC(=O)Nc3ccccc3N3CCN(C)CC3)n2)cc1` the inhibition was 10.4% (inactive).
In the case of `Cc1cccc(NC(=S)NCCN(C2CCCCC2)C2CCCC2)c1`, the inhibition was 11.8% (inactive).
In the case of `COc1cc(NC(=O)COC(=O)c2ccc([N+](=O)[O-])s2)cc(OC)c1OC`, the inhibition was 32.6% (inactive).
For `O=C(CSc1ccc(-c2ccc(Br)cc2)nn1)NCC1CCCO1` (stereo not drawn), the inhibition was 15.2% (inactive).
With `Cc1cc(C)c2c(-c3ccc(F)cc3)c(C#N)c(=O)n(C)c2n1` the inhibition was 11.3% (inactive).
With `O=C(Nc1ccc2c(c1)CCC2)c1ccc(Br)s1` the inhibition was 61.4% (active).
With `COc1ccc(OCC(=O)Nc2ccc(NC(=O)c3ccco3)c(C)c2)cc1` the inhibition was -13.8% (inactive).
In the case of `COC(=O)CN1C(=O)C(C)(C)Oc2ccc(C(=O)Nc3cccc(OC)c3)cc21`, the inhibition was -1.11% (inactive).
For `COC(=O)c1sc(-c2ccc(C(C)(C)C)cc2)cc1NC(=O)/C=C/C(=O)O`, the inhibition was -5.28% (inactive).
For `O=C(O)CC1(CC(=O)Nc2cccc(C(F)(F)F)c2)CCCC1`, the inhibition was -9.42% (inactive).
For `CCOC(=O)C(=Cc1ccccc1OC)C(=O)OCC`, the inhibition was 49% (active).
With `COc1ccccc1C(=O)COC(=O)CSCC(=O)Nc1cc(C)on1` the inhibition was 11.1% (inactive).
With `O=[N+]([O-])c1ccc(C=Nc2ccc(Cl)cc2Cl)s1` the inhibition was 71.2% (active).
In the case of `CC(=O)c1c(OCC(=O)N(C)C2CCCCC2)ccc2c(C)cc(=O)oc12`, the inhibition was 5.61% (inactive).
In the case of `COc1ccc(N2C(=O)NC(NS(=O)(=O)c3ccc(Cl)cc3)(C(F)(F)F)C2=O)cc1` (stereo not drawn), the inhibition was 5.54% (inactive).
For `O=C(OCC(=O)N(CCc1ccccc1)Cc1ccccc1)c1ccccc1[N+](=O)[O-]`, the inhibition was 6.8% (inactive).
For `O=C(Nc1ccc2c(c1)OCCO2)C1CCCN(c2ncccn2)C1` (stereo not drawn), the inhibition was -4.49% (inactive).
With `Cc1cccc(C)c1NC(=O)CCCSc1nnc(-c2ccco2)n1-c1ccccc1` the inhibition was 7.48% (inactive).
In the case of `CN(C)CCN(C(=O)C1=COCCO1)c1nc2ccc(Cl)cc2s1`, the inhibition was 79.4% (active).
With `CCCCNC(=S)N/N=C1\CCCCc2ccccc21` the inhibition was 48.2% (active).
With `CC1(C)C(C=C(Cl)Cl)C1C(=O)N(Cc1ccc(Cl)cc1)C1CCS(=O)(=O)C1` (stereo not drawn) the inhibition was 17.4% (inactive).
For `Cc1ccc(C(=O)Nc2ccc(NC(=O)c3cccs3)cc2)c(C)c1`, the inhibition was -11.8% (inactive).
With `CN(C)C(=O)CCc1ccc2c3c([nH]c2c1)[C@]1(CCc2ccccc2)[C@@H](C(=O)N2CCCCC2)C[C@H](CC(=O)NCCC2=CCCCC2)C(=O)N1CC3` the inhibition was -1.38% (inactive).
In the case of `Cc1c(/C=N\NC(=O)c2cc3ccccc3o2)c2ccccc2n1C`, the inhibition was 8.19% (inactive).
In the case of `O=C1Cc2cc(S(=O)(=O)Nc3cccc(F)c3)ccc2N1`, the inhibition was -1.95% (inactive).
In the case of `O=C(NCc1ccccc1)c1ccc(CNc2c(N3CCCC3)c(=O)c2=O)cc1`, the inhibition was 2.83% (inactive).
With `O=C(CN1CCCCC1)N1c2ccccc2Sc2ccc(C(F)(F)F)cc21` the inhibition was 13.9% (inactive).
With `Fc1ccccc1/C=C1\CCCC2=C1Nc1ncnn1C2c1ccccc1F` (stereo not drawn) the inhibition was 48.1% (active).
For `COc1cccc(CNC(C)C(=O)Nc2ccc(S(=O)(=O)N3CCCC3)cc2)c1` (stereo not drawn), the inhibition was 18.4% (inactive).
With `CSc1ccccc1-c1nnc(-c2ccc(Cl)cc2)o1` the inhibition was 8.43% (inactive).
With `Cc1cc(C)cc(NS(=O)(=O)Cc2ccccc2)c1` the inhibition was -1.77% (inactive).
For `Cc1onc(NC(=O)c2ccc([N+](=O)[O-])o2)c1Br`, the inhibition was 46.6% (active).
In the case of `CCOC(=O)c1cn[nH]c1NC(=S)Nc1ccccc1`, the inhibition was -4.24% (inactive).
With `CC1CCCN(c2ccc(C(=O)NCCc3ccccc3)cn2)C1` (stereo not drawn) the inhibition was 20.8% (inactive).
For `Cc1ccc(-c2ccnc3nc(Sc4ncc(C(F)(F)F)cc4Cl)nn23)cc1`, the inhibition was 42.2% (active).
In the case of `Cc1ccc(NC(=O)CN(C)C(=O)Cn2nnc(-c3ccccc3)n2)cc1`, the inhibition was 0.534% (inactive).
In the case of `CCOC(=O)C1(C)NC(c2ccco2)C2C(=O)N(c3ccccc3)C(=O)C21` (stereo not drawn), the inhibition was -0.047% (inactive).
In the case of `COc1ccc(Cl)cc1NC(=O)CN(C)CC(=O)Nc1ccc2c(c1)OCO2`, the inhibition was -6.17% (inactive).
With `CCCc1[nH]nc2c1C(c1ccc(Br)s1)C(C#N)=C(N)O2` (stereo not drawn) the inhibition was 66.7% (active).
With `O=C(Cc1ccccc1)NC(=S)Nc1ccc(N2CCCCC2)cc1` the inhibition was 40.2% (active).
With `CN(CC(=O)NCCc1ccccc1)S(=O)(=O)c1cnc[nH]1` the inhibition was -7.58% (inactive).
With `O=c1oc2ccccc2cc1-c1csc(Nc2ccc(O)cc2)n1` the inhibition was 43.9% (active).
For `COCCn1c(C)cc(C(=O)COC(=O)/C=C/c2cccc(OC)c2)c1C`, the inhibition was 17.6% (inactive).
With `CS/C(=C\[N+](=O)[O-])Nc1ccc(C)cc1` the inhibition was 30% (inactive).
With `COc1ccc(CN2C(CC(=O)Nc3cccnc3)c3ccc(C(F)(F)F)cc3S2(=O)=O)cc1` (stereo not drawn) the inhibition was -7.66% (inactive).
For `Cc1cc(Cl)nc(NC(=O)Nc2cccc(Cl)c2)n1`, the inhibition was 3.22% (inactive).
For `CC(C)(CCl)C(=O)Nc1ccc(Sc2ccc(F)cc2)cc1`, the inhibition was 42.1% (active).
In the case of `Cn1ccnc1SCC(=O)Nc1ccc2c(c1)OCCO2`, the inhibition was 8.81% (inactive).
In the case of `O=C(CNC(=O)c1ccccc1Br)NNC(=O)c1cccs1`, the inhibition was 3.43% (inactive).
With `N#Cc1ccccc1NC(=O)COc1c(Br)cc(Br)c2cccnc12` the inhibition was 13.8% (inactive).
With `CSCCC(NC(=O)COc1ccccc1)C(=O)OCCOc1ccc(F)cc1` (stereo not drawn) the inhibition was -0.639% (inactive).
For `CCCCCC(=O)Nc1ccc(-c2cn3cccnc3n2)cc1`, the inhibition was 33.6% (inactive).
In the case of `Cc1ccc(/C=N/NC(=O)c2cc3ccccc3cc2O)o1`, the inhibition was 16.7% (inactive).
In the case of `O=C(O)CCCC(=O)Nc1ccccc1-n1ccnc1`, the inhibition was 95.9% (active).
For `CS(=O)(=O)N1CCN(CC(=O)NC2CCCC2)CC1`, the inhibition was 1.42% (inactive).
With `CN(CC(=O)Nc1ccc(Cl)cc1)C(=O)CNC(=O)c1ccc2ccccc2c1` the inhibition was -7.81% (inactive).
With `O=C(CSc1nc(O)c(Cc2ccccc2)c(=O)[nH]1)Nc1nc2c(s1)CCCC2` the inhibition was -0.307% (inactive).
In the case of `NS(=O)(=O)c1ccc(N=Nc2c(O)[nH]c3ccc(Br)cc23)cc1`, the inhibition was -10.2% (inactive).
With `N=c1n(Cc2ccc(Cl)cc2)c2ccccc2n1CC(O)c1ccco1` (stereo not drawn) the inhibition was 4.4% (inactive).
With `COCCOC(=O)C1=C(C)N=c2s/c(=C\c3cccs3)c(=O)n2C1c1cccs1` (stereo not drawn) the inhibition was 21.4% (inactive).
In the case of `N/C(=N\OC(=O)CCc1ccccc1)c1ccc(Cl)cc1`, the inhibition was 57.5% (active).
For `CCn1c(=O)c(C(=O)NCc2ccc3c(c2)OCO3)c(O)c2ccccc21`, the inhibition was -11.9% (inactive).
With `C[C@@H]1CC[C@@]2(OC1)O[C@H]1C[C@H]3[C@@H]4CC=C5C[C@@H](O)[C@H](O)C[C@]5(C)C4CC[C@]3(C)[C@H]1[C@@H]2C` (stereo partly drawn) the inhibition was -10.1% (inactive).
For `COc1ccccc1/C=C/CN1CCC(CO)(Cc2ccccc2)CC1`, the inhibition was -1.7% (inactive).
In the case of `CC(C)NC(=O)c1ccc(Cl)cc1Cl`, the inhibition was -6.27% (inactive).
In the case of `Cc1ccc(N(CC(=O)NCC2CCCO2)C(=O)CNS(=O)(=O)c2ccc(Cl)cc2)cc1` (stereo not drawn), the inhibition was 11.1% (inactive).
With `Cc1ccc(C)c(NC2=NCC(=O)N2c2ccc3c(c2)OCCO3)c1` the inhibition was 2.39% (inactive).
In the case of `O=C(COC(=O)c1ccc(Cl)nc1)NCc1cccs1`, the inhibition was 7.82% (inactive).
In the case of `O=[N+]([O-])c1ccc2c(c1)Nc1nc3ccccc3nc1N2`, the inhibition was 79.8% (active).
For `OC(c1ccccc1)c1nccn1Cc1ccccc1` (stereo not drawn), the inhibition was 8.31% (inactive).
With `CC1CCCC(C)N1C(=O)CN1CCN(c2nc(-c3ccc(F)cc3)cs2)CC1` (stereo not drawn) the inhibition was 44.9% (active).
In the case of `COc1nc(Oc2ccc(=O)n(C)n2)nc(N(C)C)n1`, the inhibition was -5.67% (inactive).
For `CC(=O)Nc1ccc(/C=C/C(=O)c2ccccc2)cc1`, the inhibition was 26.1% (inactive).
For `COc1ccc(N2CC(C(=O)NCCS(=O)(=O)N3CCN(c4ccccc4)CC3)CC2=O)cc1` (stereo not drawn), the inhibition was -13.2% (inactive).
With `O=C1c2ccccc2S(=O)(=O)c2cc(N3CCN(c4ccccn4)CC3)ccc21` the inhibition was -6.37% (inactive).
With `Cc1nnc(-c2ccc(Oc3ccc(C)c(C)c3)c([N+](=O)[O-])c2)o1` the inhibition was 17.1% (inactive).
For `CC(=O)Nc1ccc(S(=O)(=O)Nc2ccc(N3CCCCC3)cc2)cc1`, the inhibition was -2.15% (inactive).
For `Cc1ccoc1C(=O)Nc1cccc(Oc2ccccc2)c1`, the inhibition was 55.2% (active).
In the case of `Cc1ccc(C2=N/C(=C\c3ccc(OS(=O)(=O)c4ccc(C)cc4)cc3)C(=O)O2)cc1`, the inhibition was -5.54% (inactive).
In the case of `COc1ccccc1N1CCN(C(=O)C2Cc3ccccc3CN2C(=O)c2ccco2)CC1` (stereo not drawn), the inhibition was 22% (inactive).

From PubChem BioAssay AID463195 (Sanford-Burnham Center for Chemical Genomics, 2010)
